# Experimental data reported in PubChem BioAssay (NCI).
# About 83,000 compounds went through this panel and 20% of them were active in at least one assay; those are over-represented in the sample as a whole.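 How to read the values: 0–100, growth inhibition (40 = 60% inhibited); 0, no net growth; -100 to 0, cell death (-40 = 40% of starting cells died; -100 = all dead).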 Values without a mark were called inactive. The source made the active and inactive calls. Rule for the calls: active = growth percent below 10; inactive = the rest.
# Test system: OVCAR-8 ovarian
# Experiment: NCI-60 one-dose screen, 48 h (100 = growth as untreated, 0 = no growth, -100 = all killed)
# Settings: 10 µM unless noted
row,SMILES,growth
1,CSc1ccc(-c2n[nH]nc2-c2cc3ccccc3s2)cc1,59.3%
2,Clc1ccc2c(NCCCNc3nc(-n4ccnc4)nc4ccccc34)ccnc2c1,86.2%
3,CN1CCN(c2nc(NCCCNc3ccnc4cc(Cl)ccc34)c3ccccc3n2)CC1,38.8%
4,CN(C)c1ccc(NC(=O)c2ccc(/C=C/C(=O)c3ncc[nH]3)cc2)cc1,26.6%
5,COc1ccc(S(=O)(=O)N2CCCCC2)cc1NC(=O)c1[nH]c(C)c2c1CCCCC2=O,32.8%
6,CCn1c(O)c(/C=N/NC(=O)C(C)c2ccc(CC(C)C)cc2)sc1=S (stereo not drawn),22.6%
7,Cc1nn(-c2cc(=O)[nH]c3ccc(Cl)cc23)c(N)c1C#N,91.6%
8,O=C1/C(=C(/c2ccccc2)N2CCOCC2)Cc2ccccc21,20.4%
9,O=C(COc1cccc(/C=C2\COc3ccccc3C2=O)c1)Nc1nccs1,20.3%
10,CCN=C1C=CC(=C(c2ccc(N)cc2)c2ccc(N(CC)CC)c(C)c2)C=C1,1.54% (active)
11,O=C(C(=O)c1ccc2c(c1)OCO2)c1ccc2c(c1)OCO2,95.3%
12,COc1ccc(/C=C2\Oc3cc(OCCCCN4CCCC4)ccc3C2=O)cc1,91.1%
13,COc1cc(-c2nn(-c3ccc(Br)cc3)cc2C(=O)O)ccc1O,105%
14,O=c1ccccc(-c2ccc(-c3ccco3)cc2)c1O,12.7%
15,Cn1cc(C(=O)c2nc(-c3c[nH]c4ccc(Br)cc34)no2)c2cc(F)ccc21,94.6%
16,COc1ccc(O)c(N=Nc2nccs2)c1,52.1%
17,CCc1nc(N)nc(N)c1C#CC(C)c1cc(-c2ccnc(C)c2)c2oc(C)nc2c1 (stereo not drawn),18.6%
18,CC(=O)Nc1ccc(-n2c(O)c(/C=N/NC(=O)Cc3ccccc3Nc3c(Cl)cccc3Cl)sc2=S)cc1,91.7%
19,O=Nc1c(O)c(Cl)cc2ccccc12,68.6%

row,SMILES,growth
1,FC(F)(F)c1ccc(-c2cn3nc(-c4c[nH]c5ccc(Br)cc45)sc3n2)cc1,105%
2,Cn1cc(-c2nonc2-c2c[nH]c3ccccc23)c2cccnc21,47.8%
3,Cn1cc(-c2nonc2-c2cn(C)c3ccc(F)cc23)c2ccccc21,28.5%
4,Brc1ccc(-c2csc(Nc3ccccn3)n2)cc1,101%
5,Clc1ccc2c(NCCNc3nc(N4CCOCC4)nc4ccccc34)ccnc2c1,-25.8% (active)
6,COc1ccc(-c2cc(-c3ccc(Nc4ccnc5cc(Cl)ccc45)cc3)nc(N3CCOCC3)n2)cc1,15.3%
7,COc1cc2c(cc1-c1c(C)noc1C)ncc1nc(C3CCCC3)n([C@H](C)COC(F)F)c12,38.6%
8,CCOc1cc2ncc(C#N)c(Nc3ccc(OCc4cccc(F)c4)c(Cl)c3)c2cc1NC(=O)CCCCC1CCSS1 (stereo not drawn),91%
9,Oc1ccccc1-c1nnc(CNc2ccc(Cl)cc2)o1,18.6%
10,COc1cc2c(cc1-c1c(C)noc1C)ncc1nc(C3CCCCC3)n([C@H](C)COC(F)F)c12,42%
11,COc1cc(/C=C/C(=O)Nc2cccnc2Nc2ccc(F)cc2)cc(OC)c1OC,81.7%
12,Cn1c(NCCc2ccc(O)c(O)c2)nc2c1c(=O)n(Cc1ccc(Cl)c(Cl)c1)c(=O)n2C,74.4%
13,Cc1ccc(C2=NN3C(C2)c2cc(Br)ccc2OC32CCN(Cc3ccccc3)CC2)o1 (stereo not drawn),98.8%
14,O=C1/C(=C/C(Cl)=C/c2ccccc2)SC(=S)N1CCc1ccc(O)cc1,16.7%
15,NC(=O)c1cc(Br)ccc1NC(=O)/C=C/c1ccccc1,54.4%
16,CC(O)CN(CC(C)O)c1ccc2c(c1)Cc1cc([N+](=O)[O-])ccc1-2 (stereo not drawn),118%
17,C=C1C(=O)O[C@H]2[C@H]1CC/C(COC(=O)c1cc3cc(OC)ccc3[nH]1)=C\CC[C@@]1(C)O[C@@H]21,-66.9% (active)
18,COc1cc(C(=O)/C=C/c2cccnc2Nc2ccc(Cl)cc2)cc(OC)c1OC,-17.6% (active)
19,O=c1cc(CSc2nnc(SCc3cc(=O)oc4c3ccc3ccccc34)o2)c2ccc3ccccc3c2o1,94.1%
